Source: PubChem
An excerpt weighted towards active compounds, which were near 11% of everything screened.
G9a block – inhibitors of human histone lysine methyltransferase G9a. Potency, µM (series often up to 102 µM), for inactives: at the top dose activity, negative = inhibition, actives largely listed as inhibitors. G9a H3K9 monomethylation, AlphaScreen, 2 h. 8.8% of 350,000 active; further: on the % scale 0 is the no-effect control and ±100 the full control effect; nearly all actives have a fitted effect of over 75% in size
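Step 1: enzyme (final 20 nM) with compound, 15 min RT. Step 2: substrate peptide 500 nM and SAM 20 uM, 2 h RT. Step 3: anti-H3K9me1 antibody and AlphaScreen beads, 10 min, then plate read.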
JMJD2A Tudor inh – JMJD2A Tudor domain (human) inhibition; O75164; AlphaScreen JMJD2A-Tudor / H3K4me3 peptide binding; Potency, µM (titrated, usually from 114 µM), for inactives: at the top dose activity change, negative = inhibition, most hits filed as inhibitors; 4.4% of 390,000 active; further: on the % scale 0 is the no-effect control and ±100 the full control effect; nearly all actives have a fitted effect of over 50% in size
L3MBTL1 inh – inhibitors of human L3MBTL1; Q9Y468; AlphaScreen L3MBTL1–H3K9me1 peptide binding; Potency, µM (highest dose often 57.1 µM), inactives show at the top dose activity, negative = inhibition, actives largely listed as inhibitors; 0.66% of 230,000 active; AID 485360; further: on the % scale 0 is the no-effect control and ±100 the full control effect; nearly all actives have a fitted effect of over 60% in size
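Read-out is AlphaScreen signal from streptavidin donor and nickel chelate acceptor beads (10 ug/mL final each) bridging L3MBTL1 (50 nM) and biotinylated K9-monomethylated H3(1-15) peptide (75 nM), after 30 min compound exposure at room temperature.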
BAZ2B inh – BAZ2B (human) inhibition. Q9UIF8. AlphaScreen BAZ2B-H3K14Ac peptide displacement. Potency, µM (titrated, usually from 114 µM), for inactives: top-dose activity change, negative = inhibition, hits mostly inhibitors. 4.4% of 360,000 active. AID 504333; further: on the % scale 0 is the no-effect control and ±100 the full control effect; nearly all actives have a fitted effect of over 60% in size
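AlphaScreen displacement of biotin-H3(5-23)K14Ac peptide (50 nM final) from BAZ2B (50 nM final) in PBS pH 7.4, 0.01% Tween-20; complex preformed 30 min RT, then compounds (top 110 uM) 30 min RT, beads 20 min dark.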
HP1b binding inh – inhibitors of HP1-beta chromodomain binding to methylated histone tails; P83916; Potency, µM (top dose mostly 114 µM), for inactives: top-dose activity change, negative = inhibition, actives largely listed as inhibitors; AlphaScreen HP1-beta / biotin-H3K9me3 peptide binding; 0.56% of 390,000 active; further: nearly all actives have a fitted effect of over 70% in size
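AlphaScreen: HP1-beta (50 nM) preformed 30 min with biotin-H3(1-18)K9me3 peptide (50 nM) in PBS pH 7.4, 0.01% Tween-20. Compound added for 30 min at RT, then streptavidin donor/nickel chelate acceptor beads (10 ug/mL) for 30 min.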
The depositor's hits bear a star; ? = inconclusive; · = not tested or not shown; [ ] = remark or other dose. The call rests on the fitted dose curve; in most records, active means well fitted inhibition curve with a large enough effect; inconclusive means small, poorly fitted or top-dose-only effect; inactive means no such curve, though single readings can be large or run the other way. Potency means the concentration at half of the fitted maximal effect.

SMILES	G9a block	JMJD2A Tudor inh	L3MBTL1 inh	BAZ2B inh	HP1b binding inh
Cc1nc2ccc(NC(=S)NCCCO)cc2nc1C	28µM*	-35%	-8%	-10%	79µM*
CC(/C=N/n1c(-c2ccncc2)n[nH]c1=S)=C\c1ccco1	·	5µM*	·	?	-5%
COc1cccc(-c2ccc3ncnc(Nc4ccccc4)c3c2)c1	-39%[0.501 µM]	·	·	·	·
CCCCN(C)c1nc2c(S(=O)(=O)c3ccc(CC)cc3)nnn2c2ccc(Cl)cc12	19%[59 µM]	17%	·	15%	46%
CCSc1nnc2c(n1)OC(c1ccc(C)s1)Nc1ccccc1-2 (centres undefined)	5%[59 µM]	-12%	·	-17%	9%
Fc1ccccc1NC(=S)Nc1cccc2cnccc12	18µM*	-36%	-2%	-36%	-30%
CCCOc1ccccc1/C=C1/C(=O)ON=C1C	-22%	0%	·	-35%	28%
S=C(N/N=C1\C2CN3CCN(C2)CC1(c1ccccc1)C3)Nc1ccccc1	20%[59 µM]	?	-4%	?	-6%
COc1cccc(OC)c1OCCCN1CCC(Cc2ccccc2)CC1	25µM*	20µM*	·	-35%	?
O=C(Cc1c[nH]c2ccccc12)N1CCN(S(=O)(=O)c2ccc(Cl)cc2)CC1	14µM*	-27%	-11%	-8%	-5%
CCCCN1CCc2c1nc1ccc(Br)cc1c2N	8%[12.7 µM]	-28%	·	-8%	3%
CC(C(=O)Nc1ncn[nH]1)N1C(=O)c2ccccc2C1=O (centres undefined)	?	-5%	-3%	5%	44%
O=C(CC1Oc2ccccc2NC1=O)NCc1ccccc1 (centres undefined)	7%	?	0%	-2%	4%
Cc1cc(C)c(S(=O)(=O)NCc2csc(-c3ccccc3)n2)c(C)c1	25%[59 µM]	7%	·	26%	50%
COC(=O)c1ccc2c(=O)n(CCN3CCOCC3)c(=S)[nH]c2c1	-47%[12.7 µM]	56µM*	6%[11.4 µM]	-1%	18%
O=C1/C(=C/c2ccc([N+](=O)[O-])cc2)CCc2ccccc21	?	·	·	32µM*	·
Cc1ccc(N(CC2CO2)S(=O)(=O)c2ccccc2[N+](=O)[O-])cc1 (centres undefined)	10%	-11%	·	-21%	32%
Cc1nn(CC(=O)N2CCN(c3ccccc3)CC2)c(=O)c2cc3cc(F)ccc3n12	-1%[59 µM]	8%	·	4%	39%
CCN1/C(=C/C=C/c2sc3ccccc3[n+]2CC)Sc2ccccc21	?	-1%	28µM*	14µM*	26%
Cc1cnc(C(=O)OCc2nc3ccsc3c(=O)[nH]2)cn1	16%[12.7 µM]	56µM*	?	50µM*	-25%
Cc1ccc(N2CC3=C(C2=O)C(c2ccc(Br)cc2)NC(=O)N3C)cc1 (centres undefined)	-5%[59 µM]	-7%	·	-24%	37%
c1ccc2c(-c3[nH]ncc3CNCCCn3ncc4ccccc43)cccc2c1	·	20µM*	-15%	?	-17%
Cc1c(Cl)cccc1NC(=O)Nc1nnc(N(C)Cc2ccccc2)s1	-9%[59 µM]	-24%	·	-4%	20%
O=C(COC(=O)c1cc(Cl)ccc1O)NNC(=O)c1ccccc1F	·	-9%	4%	·	37%
Cc1ccc2cc(C(c3nnnn3C3CCCC3)N3CCN(c4ccc(F)cc4)CC3)c(=O)[nH]c2c1 (centres undefined)	11µM*	-8%	-5%	-8%	15%
SMILES	G9a block	JMJD2A Tudor inh	L3MBTL1 inh	BAZ2B inh	HP1b binding inh
COC(=O)c1cc(NC(=O)c2nccnc2C(=O)O)cc(C(=O)OC)c1	45µM*	56µM*	·	-39%	31%
S=c1[nH]nc(COc2ccccc2)n1/N=C/c1ccc(Cl)c(Cl)c1	13µM*	?	·	-15%	?
O=S1(=O)C[C@@H]2N=C(N/N=C/c3ccccc3)S[C@@H]2C1	?	-12%	·	-4%	3%
CCn1cc(C(=O)NCCN(CC(C)C)CC(C)C)c(=O)c2cc(S(=O)(=O)N(C)C3CCCCC3)ccc21	-5%[59 µM]	-12%	·	·	22%
Cc1ccc(C)c(C(=O)OCC(=O)Nc2ccc(N3CCOCC3)cc2)c1	0%	-18%	?	-7%	26%
COc1ccc(-c2cc(C3C4C=CCCC4(C)C(=O)N3Cc3ccccc3)ccc2F)cc1OC (centres undefined)	·	-34%	·	·	9%
Cc1cccc(CN2CCCC(C(=O)N3CCc4ccccc4C3)C2)c1 (centres undefined)	13µM*	1%	·	50µM*	26%
CC(C)(C)c1ccccc1OCCOCCN1CCCCCC1	-43%	-13%	2%[11.4 µM]	-38%	16%
CCOc1ccc(C=NNc2ccc(S(=O)(=O)Nc3ccccc3C(=O)O)cc2[N+](=O)[O-])cc1OC	·	20µM*	?	·	?
CC(C)(C)OC(=O)NCC(=O)N1CCC(C(=O)O)CC1	-5%	-10%	4%	-1%	10%
C=CCOc1ccc(CNn2c(C)n[nH]c2=S)cc1OC	·	20µM*	-12%	0%	49%
CCc1nnc2c3ccccc3nc(Nc3ccc(F)cc3C)n12	3%[59 µM]	15%	·	10%	52%
S=c1[nH]nc(-c2ccc(Br)cc2)n1Cc1ccccc1	10µM*	?	-13%	?	-21%[57 µM]
COc1ccc(Nc2ncnc3onc(C)c23)cc1Cl	-5%[59 µM]	-15%	·	10%[57.1 µM]	-4%
C=C1[C@@H]2CC[C@H](C2)C1(C)C	5%[12.7 µM]	·	·	·	·
O=C(Nc1ccccc1NS(=O)(=O)c1ccc(F)cc1)C1CCC1	14%[0.0925 µM]	-5%	6%	0%	19%
COc1ccc(CCC(=O)Nc2ccc(C)c([N+](=O)[O-])c2)cc1	10µM*	?	-20%	?	-26%
CC(=O)C1=C(O)C(=O)N(c2ccc(O)cc2)C1c1cccc([N+](=O)[O-])c1 (centres undefined)	50µM*	-7%	-2%	4%	22%
CC1CCCN(c2ncnc3c2nnn3C)C1 (centres undefined)	3%[59 µM]	-10%	·	-1%	23%
COc1ccccc1CNC(=O)C1CCN(S(=O)(=O)c2ccc3c(c2)CCCN3C(C)=O)CC1	5%[59 µM]	-3%	·	4%	28%[57 µM]
CC12COC3(P(=O)(c4ccccc4)c4ccccc4)CC1CCC23CP(=O)(c1ccccc1)c1ccccc1 (centres undefined)	?	-23%	-5%	71µM*	9%
CN(C)c1ccc(NC(=O)CSC2=Nc3ccccc3C3=NC(CC(=O)NCc4ccc5c(c4)OCO5)C(=O)N23)cc1 (centres undefined)	?	?	·	?	-17%
O=C(Cn1c(=O)oc2ccccc21)NCc1ccccc1Cl	7%[59 µM]	-1%	·	5%	-3%
COCC(C)n1c(SCC(=O)Nc2oc(C)c3c(C)n[nH]c(=O)c23)nc2ccccc2c1=O (centres undefined)	·	-8%	·	-12%	9%
Cc1ccc(NC(=S)NN2CCN(C)CC2)c(C)c1	7%[59 µM]	-7%	8%	1%	42%
O=C(Nc1cccc(C(F)(F)F)c1)c1cc(S(=O)(=O)N2CCCC2)c[nH]1	-23%[59 µM]	-20%	·	-3%	2%
Cc1ccc(/C=N/n2c(-c3ccccc3)n[nH]c2=S)cc1	1.1µM*	79µM*	-9%	-28%	31%
